Each structure is given as a SMILES string. Values joined by “and” are separate entries in the source; they are usually repeats but may differ in a detail not shown here. Equal entries are not always repeated. Results filed as inconclusive are left out. Active and inactive are the calls of the source. The call rests on the fitted dose curve; in most records, active means well fitted cell-killing curve with a large enough effect; inconclusive means small, poorly fitted or top-dose-only effect, or effect the other way; inactive means no such curve, though single readings can be large or run the other way.

A short description of assay [1]: Viability qHTS for spleen associated tyrosine kinase inhibitor (SYKi) naive MV4-11 cells (AID 1963823). Further: nearly all actives have a fitted effect of over 40% in size. A digest of the protocol: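 Compounds were dispensed acoustically onto plates, MV4-11 cells (SYKi-naive) added at 500 per well, and plates incubated 72 hr at 37 C. CellTiter-Glo was added and luminescence measured after 10 min.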
Assay [2] can be described thus: Viability qHTS for spleen associated tyrosine kinase inhibitor (SYKi) drug resistant MV4-11 cells (AID 1963824). Further: nearly all actives have a fitted effect of over 35% in size. A digest of the protocol: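 SYK inhibitor-resistant MV4-11 AML cells, 500 per well, added to predispensed compounds and incubated 72 hr at 37 C, 5% CO2. Viability measured by CellTiter-Glo luminescence after 10 min at room temperature.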
For orientation: Quantitative high-throughput screening tests each substance at several concentrations.
Potency means the concentration at half of the fitted maximal effect.

For `COC1=CC(=O)O[C@@H](/C=C/c2ccccc2)[C@@H]1O`, the Potency entry in assay [1] and in assay [2] was “inactive” in each case.
For `CC12CC34CC(O)C5C(CO)(CO)CC(=O)CC5(C)C3CC1C2C4` (configuration not stated), the Potency result in assay [1] and in assay [2] was “inactive” in each case.
Take `COc1cc(C(=O)OC[C@@]2(O)CO[C@@H](O[C@H]3[C@H](Oc4ccc(O)cc4)O[C@H](CO)[C@@H](O)[C@@H]3O)[C@@H]2O)cc(OC)c1O`: the Potency entry in assay [1] and in assay [2] was “inactive” in each case.
On to `CC1=C(C(=O)O[C@@H]2O[C@H](COC3OCC(O)C(O)C3O)[C@@H](O)[C@H](O)[C@H]2O)C(C)(C)CCC1` (some centres not stated), for which the Potency result in assay [1] and in assay [2] was “inactive” each time.
With `C/C=C/C=C/C=C/C(=O)N(C)C(C(=O)NC(C)C(=O)N1CCCC1C(N)=O)C(C)C` (configuration not stated), the Potency entry in assay [1] and in assay [2] was “inactive” each time.
For `C=C1C(=O)OC2C3=C(C)C(=O)CC3C(C)CC(O)C12` (configuration not stated), the Potency in assay [1] is 13 µM (active); in assay [2], 6.51 µM (active).
Turning to `COc1cc(C2Oc3c(OC)cc(CCCO[C@@H]4O[C@H](CO)[C@@H](O)[C@H](O)[C@H]4O)cc3C2CO)ccc1O` (some centres not stated), the Potency entry in assay [1] and in assay [2] was “inactive” each time.
Turning to `CCCc1cc(C)[nH]c(=O)c1CNC(=O)c1cc(-c2ccc(N3CCN(C(C)C)CC3)nc2)cc2c1cnn2C(C)C`, the Potency in assay [1] is 13 µM (active) and 5.9 µM (active); in assay [2] it was 8.2 µM (active) and 8.33 µM (active).
`C/C1=C/CCC2=CC(OC2=O)C(C)(C)/C=C/C1=O` (configuration not stated): the Potency in assay [1] and in assay [2] was 0.517 µM (active) each time.
As for `COc1cc(C(C)=O)ccc1O[C@@H]1O[C@H](CO)[C@@H](O)[C@H](O)[C@H]1O`, the Potency result in assay [1] and in assay [2] was “inactive” throughout.
As to `O=C(O)CC(=O)OC[C@H]1O[C@@H](Oc2ccc3c(c2)OC[C@H]2c4cc5c(cc4O[C@@H]32)OCO5)[C@H](O)[C@@H](O)[C@@H]1O`, the Potency entry in assay [1] and in assay [2] was “inactive” each time.

The record behind these values is PubChem BioAssay (NCATS).
